Only a selection was taken, and hits are over-represented in it overall.
RECQ1 inh: blocks DNA unwinding by human RECQ1 | RECQ1 DNA unwinding, red fluorescence kinetic read | Potency, µM (series often up to 57.3 µM), for the others: at the highest dose activity, negative = inhibition, most hits filed as inhibitors | 0.54% of 240,000 active | AID 2549;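 note: plate controls were vehicle for no effect and no enzyme for full effect; nearly all actives have a fitted effect of over 30% in size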
Target sequence (P46063 whole entry, looked up): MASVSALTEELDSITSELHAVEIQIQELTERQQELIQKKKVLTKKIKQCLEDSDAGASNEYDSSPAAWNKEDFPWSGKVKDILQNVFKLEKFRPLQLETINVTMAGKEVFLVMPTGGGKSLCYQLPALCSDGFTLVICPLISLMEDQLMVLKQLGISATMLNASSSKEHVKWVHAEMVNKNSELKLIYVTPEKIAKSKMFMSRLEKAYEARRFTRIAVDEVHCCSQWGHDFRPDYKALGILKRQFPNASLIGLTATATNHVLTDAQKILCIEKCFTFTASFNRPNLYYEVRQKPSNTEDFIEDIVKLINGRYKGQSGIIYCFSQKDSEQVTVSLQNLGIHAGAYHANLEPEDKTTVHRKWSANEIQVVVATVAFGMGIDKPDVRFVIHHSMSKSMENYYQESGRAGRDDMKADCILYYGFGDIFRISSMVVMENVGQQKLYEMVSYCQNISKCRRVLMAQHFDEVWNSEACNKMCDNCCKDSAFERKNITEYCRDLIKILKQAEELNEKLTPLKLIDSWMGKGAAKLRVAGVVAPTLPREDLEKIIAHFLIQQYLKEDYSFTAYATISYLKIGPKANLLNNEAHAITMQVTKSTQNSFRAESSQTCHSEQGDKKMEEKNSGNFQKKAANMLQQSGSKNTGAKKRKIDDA
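50 nM RECQ1T1 preincubated 15 min with compound in Tris pH 8.0 buffer with MgCl2, DTT, Tween-20 and 2.5 ug/ml poly(dI-dC); started with 200 nM TAMRA/BHQ-2 forked duplex and 2 mM ATP. Unwinding read as fluorescence (525/598 nm), two reads 2 h apart.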
PKM2 activator: activators of human pyruvate kinase M2; P14618; AID 1631; Potency, µM (series often up to 57.5 µM), for inactives: top-dose activation, usual class: activators; 0.34% of 260,000 active; purified PKM2, Kinase-Glo ATP luminescence, activation; response scale: 0% is enzyme alone, no compound; note: nearly all actives have a fitted effect of over 55% in size
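Kinase-Glo luminescence reports ATP generated from ADP (0.1 mM) and PEP (0.5 mM) by purified hPK-M2 after 1 h at room temperature, pH 7.2 imidazole buffer; intermediate enzyme activity allows detecting inhibitors and activators.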
BLM helicase inh: blocks DNA unwinding by human BLM helicase. recombinant BLM DNA unwinding, fluorescence dequenching. Potency, µM (series often up to 56.1 µM), for inactives: at the top dose activity change, negative = inhibition, most hits filed as inhibitors. 0.2% of 350,000 active;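 note: plate controls were vehicle for no effect and no enzyme for full effect; nearly all actives have a fitted effect of over 35% in size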
APEX1 inh: blocks human APE1 abasic DNA cleavage; Potency, µM (top dose mostly 65.8 µM), inactives show at the highest dose activity change, negative = inhibition, usual class: inhibitors; recombinant APE1, TAMRA/BHQ-2 abasic DNA cleavage fluorescence; 0.35% of 350,000 active; P27695;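 note: plate controls were vehicle for no effect and reference inhibitor for full effect; nearly all actives have a fitted effect of over 55% in size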
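APE1 at 0.75 nM final was preincubated with compound 15 min at room temperature, then 50 nM double-stranded THF abasic-site substrate (5'-TAMRA/3'-BHQ-2) was added. Fluorescence (ex 525/em 598 nm) was read kinetically; third-minus-first read gave activity.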
JMJD2E inh: blocks human JMJD2E demethylase activity | AID 2147 | Potency, µM (doses to about 57.1 µM), inactives show at the highest dose activity change, negative = inhibition, usual class: inhibitors | 1.6% of 230,000 active | JMJD2E catalytic domain, FDH-coupled NADH fluorescence (FDH is formaldehyde dehydrogenase) | B2RXH2; active = well fitted inhibition curve with a large enough effect, not every such curve was filed as active; inconclusive = small, poorly fitted or top-dose-only effect, or another doubt; inactive = no such curve, though single readings can be large or run the other way;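 note: 0% = wells with enzyme and -100% = buffer wells without enzyme; nearly all actives have a fitted effect of over 50% in size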
* = called active by the depositor; i = inactive; ? = inconclusive; nt = no result shown; [ ] = dose if it differs, or a comment. Unless noted, calls come from the whole dose curve; as a rule, active = well fitted curve in the direction sought with a large enough effect; inconclusive = small, poorly fitted or top-dose-only effect, or another doubt; inactive = no such curve, though single readings can be large; an effect the other way counts as inactive or inconclusive. Unless noted, % is set by controls: 0 for no effect and ±100 for the full control effect; potency is the fitted concentration of half-maximal effect.

SMILES | RECQ1 inh | PKM2 activator | BLM helicase inh | APEX1 inh | JMJD2E inh
COc1ccc([N+](=O)[O-])cc1NC(=O)Nc1ccc(OC)c(OC)c1 | i | -4% | 32µM* | 3% | -2%
CN(C)CCn1c(=O)n(Cc2ccco2)c(=O)c2c3c(sc21)CCCCC3 | -10% | -4% | 0% | -1% | 0%
O=C(Nc1ccc([N+](=O)[O-])cc1Cl)c1cc(Cl)ccc1O | -5% | nt | 3% | -24% | -2%
CN1CCc2cc(NC(=O)Nc3cccnc3)ccc21 | -3% | nt | nt | -2% | -4%
O=C(c1cccc(C(=O)N2CCN(c3ncccn3)CC2)c1)N1CCN(c2ncccn2)CC1 | -2% | -1% | 0% | 2% | ?
CCN(CC)C(=O)c1c[nH]c2ccc(S(=O)(=O)Nc3cc(C)cc(C)c3)cc2c1=O | -7% | -1% | -11% | -6% | 32µM*
COc1ccc(OC)c2c1C(=O)c1ccccc1C2=O | -12% | -6% | 1% | ? | ?
FC(F)(F)c1cnc(C(c2ccccn2)c2ncn[nH]2)c(Cl)c1 (stereo not drawn) | -5% | 3% | 1% | -2% | 25µM*
CO/N=C\c1ccc(C(=O)N2[C@H](c3ccc(C)cc3)[C@@H](C)CC[C@H]2C(=O)OC)cc1 | i[11.5 µM] | nt | 0%[12.4 µM] | -5%[12.4 µM] | nt
COC(=O)N[C@@H](c1ccc(Br)cc1)C(C(=O)OC)C(=O)OC | 2% | nt | 1% | -1% | -1%
CC(C)c1ccc(OCc2ccc(C(=O)N(C)C)o2)cc1 | nt | nt | -5% | 0% | nt
CCN1CCN(c2ncnc3c2nnn3Cc2ccccc2)CC1 | 0% | 3% | 4% | 2% | 4%
COc1ccc(-c2nc3c(c4c2C[C@H](c2ccccc2)OC4)CN(C(=O)Cc2cccs2)CC3)c(C)c1 | i[11.5 µM] | -6%[11.5 µM] | 2%[12.4 µM] | 11%[12.4 µM] | -17%[11.4 µM]
CCc1nnc(NC(=O)CSc2sc3c(O)cc(=O)[nH]c3c2C#N)s1 | nt | -12% | 18µM* | 11%[12.4 µM] | nt
Cc1ccc(NS(=O)(=O)c2c(C)nc3sccn3c2=O)cc1C | nt | 4.5µM* | -2% | 5% | nt
Cc1cc(=O)oc2cc(OCC(=O)N/N=C/c3ccccc3O)ccc12 | nt | nt | ? | 23% | nt
COc1ccc(S(=O)(=O)N(C(=O)c2ccco2)c2cc3sc(=O)oc3c3ccccc23)cc1 | -2% | 25% | -3% | 0% | 13µM*
FC(F)(F)c1nc(=S)c2ccccc2[nH]1 | -1% | -20% | -3% | -4% | 10µM*
COc1cc(N)c(Cl)cc1C(=O)N[C@H]1CCN(CCCOc2ccc(F)cc2)C[C@@H]1OC | i | nt | 5% | -5% | -22%
CC(C)c1ccc(OCc2ccc(C(=O)O)o2)cc1 | 18% | 0% | -1% | ? | 7.9µM*
CCOc1cc(/C=C2\SC(=S)N(NC(=O)c3cccnc3)C2=O)ccc1O | 18µM* | -11% | -7% | ? | -4%
Oc1ccc2c(c1)OC(c1ccc(O)c(O)c1)C(O)C2 (stereo not drawn) | -11% | nt | -3% | ? | 16µM*
NC(=S)N/N=C/c1c(O)ccc2ccccc12 | -10% | -15% | -3% | 12% | 7.1µM*
CC(=O)N(c1ccc2oc(=O)sc2c1)S(=O)(=O)c1ccccc1 | i | ? | -3% | -1% | -3%
COC(=O)c1cccc(C23CC4(C2)[C@H](CN(Cc2ccc(C(F)(F)F)cc2)[C@@H]4c2ccccc2)C3c2ccccc2)c1 (stereo partly drawn) | i | -8% | 0% | 1% | -12%
SMILES | RECQ1 inh | PKM2 activator | BLM helicase inh | APEX1 inh | JMJD2E inh
COc1cc(C2NC(=O)NC(C)=C2C(=O)OCc2ccccc2)ccc1O (stereo not drawn) | i | -8% | 14µM* | 1% | 2%
COc1ccc(Cl)cc1NC(=O)C(C)n1nnc2sc3c(c2c1=O)CCCC3 (stereo not drawn) | nt | nt | -3% | nt | nt
CCC1=C[C@@H]2CN(C1)Cc1c([nH]c3ccccc13)[C@@](C(=O)OC)(c1cc3c(cc1OC)N(C)[C@@H]1[C@@](O)(C(=O)OC)[C@H](OC(C)=O)[C@]4(CC)C=CCN5CC[C@]31[C@@H]54)C2 | nt | nt | -5% | nt | nt
COC(=O)c1c(N)n(-c2ccc(N3CCOCC3)cc2)c2nc3ccccc3nc12 | -18% | -8% | -2% | 0% | 18µM*
CC(=O)N(O)CCCCCNC(=O)CCC(=O)N(O)CCCCCNC(=O)CCC(=O)N(O)CCCCCN | 9% | -1% | 5% | 7% | 22µM*
CCOc1ccc(NCC2CCOC(C)(C)C2)cc1 (stereo not drawn) | -3% | -7% | 4% | ? | 20µM*
COc1cccc(C2NC(c3cccc(OC)c3O)C(C)C(=O)C2C)c1O (stereo not drawn) | 5% | -2% | -3% | 2% | 20µM*
O=C1/C(=C/Nc2ccc3c(c2)OCO3)CCc2ccccc21 | 7% | -71% | -15% | 2% | 14µM*
CCn1c(C)c(C2=CCN(S(=O)(=O)c3ccc(C)cc3)CC2)c2ccccc21 | -9% | 4% | -6% | 6% | -1%
CC(=O)c1ccc2c(c1)C1C=CCC1C(C(=O)O)N2 (stereo not drawn) | i | 7% | -8% | ? | 2%
O=[N+]([O-])c1ccc(NCCNS(=O)(=O)c2ccccc2)c(C(F)(F)F)c1 | -4% | 28µM* | -5% | -3% | 1%
CCOP(=O)(OCC)C(=Cc1cc(C(C)(C)C)c(O)c(C(C)(C)C)c1)P(=O)(OCC)OCC | -12% | nt | -1% | -2% | nt
Cc1cccn2c(=O)c3cc(C(=O)NCc4ccco4)c(=N)n(C4CCCCC4)c3nc12 | nt | nt | 47% | 17µM* | nt
COc1ccc(Nc2nc(N)c3cc(OC)c(OC)cc3n2)cc1 | nt | nt | 16µM* | nt | nt
N=C1Sc2ccccc2C2=NCCCN12 | 3% | nt | nt | 0% | ?
Cc1cc(C(=O)NNC(=S)NC(=O)/C=C/c2ccccc2Cl)n[nH]1 | -2% | -15% | -11% | 2% | 7.9µM*
CC1CC=CC2C1C(=O)N(Cc1ccccc1)C2c1ccc(C(F)(F)F)cc1 (stereo not drawn) | -20% | nt | -17% | -3% | nt
CCCC(=O)NC(c1ccccc1OC)c1ccc2cccnc2c1O (stereo not drawn) | -9% | ? | -7% | 4% | 32µM*
CN1\C(=C/C=C/C=C/C=[N+](C)C)C(C)(C)c2ccccc21 | 25µM* | nt | 28µM* | ? | ?
Cc1ccc(S(=O)(=O)N2CC=C(C(=O)NCc3ccccc3)CC2)cc1 | i | ? | -2% | 3% | 5%
CC(=O)c1ccc(NC(=S)Nc2cccc3cnccc23)cc1 | i | 12% | 2% | 2% | 18µM*
Cc1ccc(/C=N/N2C(=S)SC(C)(C)C2N(O)C(=O)Nc2ccc([N+](=O)[O-])cc2)cc1 (stereo not drawn) | 32µM* | 0% | -8% | 10% | -4%
COc1ccc(CC(=O)n2[nH]c(=O)c3ccccc3c2=O)cc1OC | i | -8% | -7% | -3% | 2%

Screening data deposited in PubChem by National Center for Advancing Translational Sciences (NCATS).
